Measurements from PubChem BioAssay AID1159580 (chemical genetic matrix, 2015).
Where “and” joins values, the source holds several entries; their conditions need not be identical. Equal entries are not always repeated. Out of some 5,500 compounds screened, about 2,000 (36%) were called active. Another 18% or so got no clear call; they are omitted. Some of the results follow. A number with no mark means an inactive call. No stated cut-off is given here; in the data, active means normalized growth mostly below about 0.91 (no sharp cut-off); inconclusive means no clear call, values can overlap the other calls; inactive means mostly above about 0.92.

Assay: chemical genetic growth profiling, strain panel (AID 1159580);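 further: tested at 20 µM; growth read once vehicle control cultures reached saturation at 30 °C; 1 = growth at the plate median or of vehicle wells; lower values mean less growth of the strain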
Conditions: S. cerevisiae deletion strains, growth OD

Q: Which normalized growth (locus YAL021C, strain ccr4, hits give low values) does the source give for `CCCOc1ccc2nc(NC(=O)OC)[nH]c2c1` here?
A: The normalized growth was 1.03.

Q: What about the normalized growth (locus YAL026C, strain drs2, hits give low values) of the same compound?
A: The normalized growth was 1.02.

Q: And the normalized growth (locus YAL030W, strain snc1, hits give low values)?
A: Its normalized growth is 1.02.

Q: What about the normalized growth (locus YBL061C, strain skt5, hits give low values) of the same compound?
A: Its normalized growth is 1.01.

Q: And the normalized growth (locus YBR009C, strain hhf1, hits give low values)?
A: The normalized growth was 1.01.

Q: What about the normalized growth (locus YBR021W, strain FUR4, hits give low values) of the same compound?
A: Its normalized growth is 1.01.

Q: What about the normalized growth (locus YBR023C, strain chs3, hits give low values) of the same compound?
A: Its normalized growth is 1.02.

Q: What about the normalized growth (locus YBR171W, strain sec66, hits give low values) of the same compound?
A: The normalized growth was 1.02.

Q: What about the normalized growth (locus YBR229C, strain ROT2, hits give low values) of the same compound?
A: The normalized growth was 0.992.

Q: What about the normalized growth (locus YBR231C, strain swc5, hits give low values) of the same compound?
A: The normalized growth was 1.01.

Q: And the normalized growth (locus YBR279W, strain paf1, hits give low values)?
A: Its normalized growth is 1.02.

Q: What about the normalized growth (locus YCL011C, strain gbp2, hits give low values) of the same compound?
A: The normalized growth was 1.01.

Q: What about the normalized growth (locus YCL016C, strain dcc1, hits give low values) of the same compound?
A: Its normalized growth is 1.02.

Q: What about the normalized growth (locus YCL029C, strain bik1, hits give low values) of the same compound?
A: The normalized growth was 0.974.

Q: And the normalized growth (locus YCL061C, strain MRC1, hits give low values)?
A: Its normalized growth is 1.01.

Q: What about the normalized growth (locus YCL069W, strain vba3, hits give low values) of the same compound?
A: The normalized growth was 1.02.

Q: What about the normalized growth (locus YCR088W, strain abp1, hits give low values) of the same compound?
A: Its normalized growth is 1.02.

Q: What about the normalized growth (locus YDL005C, strain med2, hits give low values) of the same compound?
A: Its normalized growth is 1.02.

Q: And the normalized growth (locus YDL035C, strain GPR1, hits give low values)?
A: Its normalized growth is 1.01.

Q: And the normalized growth (locus YDL040C, strain nat1, hits give low values)?
A: Its normalized growth is 1.02.

Q: And the normalized growth (locus YDL074C, strain BRE1, hits give low values)?
A: The normalized growth was 1.02.

Q: And the normalized growth (locus YDL101C, strain DUN1, hits give low values)?
A: The normalized growth was 0.997.

Q: And the normalized growth (locus YDL134C, strain PPH21, hits give low values)?
A: Its normalized growth is 0.982.

Q: What about the normalized growth (locus YDL185W, strain tfp1, hits give low values) of the same compound?
A: The normalized growth was 0.976.

Q: And the normalized growth (locus YDL192W, strain arf1, hits give low values)?
A: Its normalized growth is 0.97.

Q: What about the normalized growth (locus YDR001C, strain nth1, hits give low values) of the same compound?
A: Its normalized growth is 1.02.

Q: And the normalized growth (locus YDR069C, strain doa4, hits give low values)?
A: The normalized growth was 1.01.

Q: And the normalized growth (locus YDR101C, strain arx1, hits give low values)?
A: The normalized growth was 1.01.

Q: What about the normalized growth (locus YDR137W, strain rgp1, hits give low values) of the same compound?
A: Its normalized growth is 0.951.

Q: What about the normalized growth (locus YDR150W, strain NUM1, hits give low values) of the same compound?
A: Its normalized growth is 0.996.

Q: And the normalized growth (locus YDR159W, strain sac3, hits give low values)?
A: Its normalized growth is 1.01.

Q: What about the normalized growth (locus YDR162C, strain NBP2, hits give low values) of the same compound?
A: The normalized growth was 0.983.

Q: And the normalized growth (locus YDR195W, strain ref2)?
A: Its normalized growth is 1.04.

Q: And the normalized growth (locus YDR297W, strain sur2, hits give low values)?
A: Its normalized growth is 1.02.

Q: What about the normalized growth (locus YDR318W, strain mcm21, hits give low values) of the same compound?
A: The normalized growth was 0.977.

Q: What about the normalized growth (locus YDR334W, strain swr1, hits give low values) of the same compound?
A: The normalized growth was 1.01.

Q: And the normalized growth (locus YDR335W, strain msn5, hits give low values)?
A: Its normalized growth is 1.02.

Q: And the normalized growth (locus YDR388W, hits give low values)?
A: Its normalized growth is 0.981.

Q: What about the normalized growth (locus YDR392W, strain spt3, hits give low values) of the same compound?
A: The normalized growth was 0.99.

Q: And the normalized growth (locus YDR502C, strain sam2, hits give low values)?
A: Its normalized growth is 0.983.

Q: What about the normalized growth (locus YEL003W, strain gim4, hits give low values) of the same compound?
A: The normalized growth was 0.841 (active).

Q: And the normalized growth (locus YEL037C, strain rad23, hits give low values)?
A: The normalized growth was 1.01.

Q: And the normalized growth (locus YEL061C, strain CIN8 (second series), hits give low values)?
A: Its normalized growth is 1.02.

Q: And the normalized growth (locus YEL061C, strain CIN8, hits give low values)?
A: Its normalized growth is 0.999.

Q: What about the normalized growth (locus YER015W, strain faa2, hits give low values) of the same compound?
A: The normalized growth was 1.

Q: What about the normalized growth (locus YER016W, strain bim1, hits give low values) of the same compound?
A: The normalized growth was 1.02.

Q: What about the normalized growth (locus YER110C, hits give low values) of the same compound?
A: Its normalized growth is 0.968.

Q: And the normalized growth (locus YER111C, strain swi4, hits give low values)?
A: Its normalized growth is 1.01.

Q: And the normalized growth (locus YER155C, strain BEM2 (second series), hits give low values)?
A: Its normalized growth is 1.02.

Q: What about the normalized growth (locus YER155C, strain BEM2, hits give low values) of the same compound?
A: Its normalized growth is 0.992.

Q: And the normalized growth (locus YER167W, strain BCK2, hits give low values)?
A: Its normalized growth is 0.988.

Q: What about the normalized growth (locus YFR010W, strain ubp6, hits give low values) of the same compound?
A: Its normalized growth is 1.02.

Q: What about the normalized growth (locus YGL078C, strain dbp3, hits give low values) of the same compound?
A: The normalized growth was 0.982.

Q: And the normalized growth (locus YGL086W, strain mad1, hits give low values)?
A: Its normalized growth is 0.989.

Q: What about the normalized growth (locus YGL167C, strain pmr1, hits give low values) of the same compound?
A: Its normalized growth is 1.01.

Q: What about the normalized growth (locus YGL173C, strain kem1, hits give low values) of the same compound?
A: The normalized growth was 1.02.

Q: And the normalized growth (locus YGL227W, strain vid30, hits give low values)?
A: The normalized growth was 1.02.

Q: What about the normalized growth (locus YGL240W, strain doc1, hits give low values) of the same compound?
A: Its normalized growth is 1.

Q: And the normalized growth (locus YGL248W, strain PDE1, hits give low values)?
A: The normalized growth was 0.986.

Q: What about the normalized growth (locus YGL253W, strain hxk2, hits give low values) of the same compound?
A: Its normalized growth is 1.01.

Q: And the normalized growth (locus YGR078C, strain PAC10, hits give low values)?
A: Its normalized growth is 0.856.

Q: What about the normalized growth (locus YGR135W, strain pre9, hits give low values) of the same compound?
A: Its normalized growth is 0.953.

Q: What about the normalized growth (locus YGR229C, strain SMI1, hits give low values) of the same compound?
A: Its normalized growth is 0.983.

Q: And the normalized growth (locus YGR252W, strain gcn5, hits give low values)?
A: The normalized growth was 0.956.

Q: What about the normalized growth (locus YHR013C, strain ard1, hits give low values) of the same compound?
A: The normalized growth was 1.01.

Q: And the normalized growth (locus YHR027C, strain rpn1, hits give low values)?
A: The normalized growth was 1.01.

Q: And the normalized growth (locus YHR030C, strain SLT2, hits give low values)?
A: Its normalized growth is 0.988 and 1.02.

Q: What about the normalized growth (locus YHR079C, strain IRE1 (second series), hits give low values) of the same compound?
A: The normalized growth was 0.986.

Q: And the normalized growth (locus YHR079C, strain IRE1, hits give low values)?
A: Its normalized growth is 1.02.

Q: What about the normalized growth (locus YHR094C, strain hxt1, hits give low values) of the same compound?
A: Its normalized growth is 0.982.

Q: And the normalized growth (locus YHR129C, strain ARP1, hits give low values)?
A: Its normalized growth is 0.989.

Q: And the normalized growth (locus YHR142W, strain chs7, hits give low values)?
A: Its normalized growth is 1.03.

Q: What about the normalized growth (locus YHR200W, strain rpn10, hits give low values) of the same compound?
A: Its normalized growth is 0.98.

Q: What about the normalized growth (locus YIL066C, strain RNR3, hits give low values) of the same compound?
A: The normalized growth was 0.996.

Q: And the normalized growth (locus YIL073C, strain SPO22, hits give low values)?
A: The normalized growth was 0.964.

Q: What about the normalized growth (locus YIL125W, strain kgd1, hits give low values) of the same compound?
A: Its normalized growth is 0.993.

Q: What about the normalized growth (locus YIR030C, strain dcg1, hits give low values) of the same compound?
A: The normalized growth was 0.983.

Q: What about the normalized growth (locus YJL092W, strain hpr5, hits give low values) of the same compound?
A: Its normalized growth is 1.01.

Q: And the normalized growth (locus YJL095W, strain BCK1 (second series), hits give low values)?
A: Its normalized growth is 1.02.

Q: And the normalized growth (locus YJL095W, strain BCK1, hits give low values)?
A: Its normalized growth is 1.01 and 1.06.

Q: What about the normalized growth (locus YJL115W, strain asf1, hits give low values) of the same compound?
A: The normalized growth was 1.

Q: And the normalized growth (locus YJL129C, strain trk1, hits give low values)?
A: The normalized growth was 1.03.

Q: And the normalized growth (locus YJL134W, strain LCB3, hits give low values)?
A: Its normalized growth is 0.995.

Q: And the normalized growth (locus YJL154C, strain vps35, hits give low values)?
A: The normalized growth was 1.02.

Q: What about the normalized growth (locus YJL164C, strain tpk1, hits give low values) of the same compound?
A: Its normalized growth is 1.02.

Q: And the normalized growth (locus YJL166W, strain qcr8, hits give low values)?
A: The normalized growth was 1.02.

Q: And the normalized growth (locus YJL168C, strain set2, hits give low values)?
A: The normalized growth was 0.994.

Q: What about the normalized growth (locus YJL187C, strain SWE1 (second series), hits give low values) of the same compound?
A: The normalized growth was 1.01.

Q: What about the normalized growth (locus YJL187C, strain SWE1, hits give low values) of the same compound?
A: Its normalized growth is 1.01.

Q: And the normalized growth (locus YJR043C, strain POL32, hits give low values)?
A: The normalized growth was 0.991.

Q: What about the normalized growth (locus YJR066W, strain TOR1, hits give low values) of the same compound?
A: Its normalized growth is 0.94.
